In the library only some 3.1% were active in any assay of this set; here they are far more common.
RGS12 GoLoco inh: inhibitors of human Gai1-RGS12 GoLoco interaction (red fluorophore) | Gai1:RGS12 GoLoco peptide FP, rhodamine, 10 min | Potency, µM (highest dose often 61.6 µM), without a hit: top-dose activity, negative = inhibition, hits mostly inhibitors | 0.44% of 230,000 active | AID 880; active = well fitted inhibition curve with a large enough effect, not every such curve was filed as active; inactive = no such curve, though single readings can be large or run the other way; also: nearly all actives have a fitted effect of over 30% in size
TRb-SRC2 inh: inhibitors of human thyroid hormone receptor beta-SRC2 interaction. TRbeta-SRC2 peptide binding, fluorescence polarization; receptor liganded with 1 µM T3. P10828. 0.065% of 280,000 active. AID 1469. Potency, µM (titrated, usually from 106 µM), for the others: top-dose activity change, negative = inhibition, actives largely listed as inhibitors;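 also: plate controls were bound peptide for no effect and peptide without receptor for full effect; nearly all actives have a fitted effect of over 50% in size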
Target sequence (P10828 whole entry, looked up): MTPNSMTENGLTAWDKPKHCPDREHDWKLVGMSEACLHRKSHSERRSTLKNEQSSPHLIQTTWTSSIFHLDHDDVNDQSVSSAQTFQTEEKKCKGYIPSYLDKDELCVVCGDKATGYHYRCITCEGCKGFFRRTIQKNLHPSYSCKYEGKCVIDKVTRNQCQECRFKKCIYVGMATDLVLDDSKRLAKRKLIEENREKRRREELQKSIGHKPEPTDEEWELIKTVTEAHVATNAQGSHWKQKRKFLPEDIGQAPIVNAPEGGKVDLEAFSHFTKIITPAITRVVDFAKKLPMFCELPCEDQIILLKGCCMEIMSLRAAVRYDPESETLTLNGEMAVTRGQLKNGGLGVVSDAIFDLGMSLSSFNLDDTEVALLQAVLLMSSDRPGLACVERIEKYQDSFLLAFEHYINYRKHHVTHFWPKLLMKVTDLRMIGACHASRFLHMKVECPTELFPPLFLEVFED
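TRb LBD 0.6 uM + Texas Red SRC2 peptide 20 nM, 1 uM T3, Tris buffer w/ 5% DMSO; compound pinned, 5 h RT; FP read ex 555/em 632; normalized to unbound and bound controls.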
Tau fibril ThT: tau fibrillization inhibition (ThT binding); 2.1% of 270,000 active; P10636; recombinant tau K18 P301L, heparin-induced fibrillization, ThT fluorescence; Potency, µM (doses to about 57.4 µM), inactives show top-dose activity, negative = inhibition, hits mostly inhibitors; also: nearly all actives have a fitted effect of over 55% in size
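ThT emission at 510 nm, taken 1 hr after adding 30 uM dye, quantifies aggregates formed when 20 uM heparin acts on human tau K18 P301L for 6 hr at 37 C.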
Tau fluor cs: counter-screen for tau fibril formation inhibitors; tau K18 P301L Alexa594 fluorescence, heparin fibrillization; Potency, µM (titrated, usually from 57.7 µM), without a hit: top-dose activity change, negative = decrease; 0.93% of 280,000 active; also: nearly all actives have a fitted effect of over 55% in size
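Human K18 P301L tau (15 uM unlabeled plus 0.24 uM Alexa 594-labeled, final) in 100 mM sodium acetate pH 7 was mixed with compound and 20 uM heparin and incubated 6 hr at 37 C.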
TR SRC2 fluor cs: counter-screen for TRb-SRC2 inhibitors: fluorescence interference | TRb/SRC2 Texas Red total fluorescence interference | Potency, µM (series often up to 106 µM), for the others: at the highest dose fluorescence change, negative = quenching | 0.29% of 280,000 active | AID 1479; active = well fitted curve in either direction with a large enough effect; inconclusive = small, poorly fitted or top-dose-only effect
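Flags fluorescent or light-absorbing compounds by total fluorescence, S + 2P, at 555 nm excitation and 632 nm emission. Mixture: 20 nM Texas Red SRC2 peptide, 0.6 uM human TRb LBD, 1 uM T3, 5% DMSO; compound exposure 5 h at ambient temperature.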
Tau fibril FP: inhibitors of human tau fibril formation; P10636; K18 P301L tau heparin fibrillization, Alexa594 FP, 6 h; Potency, µM (top dose mostly 57.7 µM), inactives show top-dose activity, negative = inhibition, most hits filed as inhibitors; 0.39% of 280,000 active; AID 1468; also: nearly all actives have a fitted effect of over 55% in size
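Heparin (20 uM) drove fibril formation of recombinant tau K18 P301L, 15 uM unlabeled with 0.24 uM Alexa 594 label, for 6 hr at 37 C in 100 mM sodium acetate pH 7. Fluorescence polarization (555/632 nm) read 1 hr after 30 uM ThT.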
An asterisk follows results filed as active; [ ] = another dose, or the depositor's remark. Unless noted, calls follow the shape of the dose curve; as a rule, active = well fitted curve in the direction sought with a large enough effect; inconclusive = small, poorly fitted or top-dose-only effect, or another doubt; inactive = no such curve, though single readings can be large; an effect the other way counts as inactive or inconclusive. Unless noted, % is scaled to controls: 0 for no effect and ±100 for the full control effect; potency is read from the fitted curve at half-maximal effect.

Results for C=CCCC(=O)Nc1nc(C)c(-c2csc(Nc3ccccc3OC)n2)s1 ?
RGS12 GoLoco inh: 11%; TRb-SRC2 inh: -2%; Tau fibril ThT: 7.1µM*; Tau fluor cs: 13µM*[quencher]; TR SRC2 fluor cs: 0%; Tau fibril FP: inconclusive

Results for O=C(Nc1ccc(Br)c2ccccc12)c1ccc2ccccc2c1O ?
RGS12 GoLoco inh: 1%; TRb-SRC2 inh: 15%; Tau fibril ThT: 18µM*; Tau fluor cs: 18µM*[quencher]; TR SRC2 fluor cs: -8%; Tau fibril FP: inconclusive

How did CCOc1ccc(Cc2n[nH]c(=S)n2N)cc1 do in these assays?
RGS12 GoLoco inh: -2%; TRb-SRC2 inh: 4%; Tau fibril ThT: 10%; Tau fluor cs: 4%; TR SRC2 fluor cs: 1%; Tau fibril FP: 5%

How did CCOC(=O)c1c(NC(=O)c2nc(S(C)(=O)=O)ncc2Cl)sc(C(C)=O)c1C do in these assays?
TRb-SRC2 inh: -5%; Tau fibril ThT: 22µM*; Tau fluor cs: inconclusive; TR SRC2 fluor cs: 5%; Tau fibril FP: inconclusive

What do the screens show for `COc1ccc(NS(=O)(=O)c2ccc3oc(Nc4ccc5c(c4)OCCO5)nc3c2)cc1`?
RGS12 GoLoco inh: 17%; TRb-SRC2 inh: -2%; Tau fibril ThT: inconclusive; Tau fluor cs: 13µM*[quencher]; TR SRC2 fluor cs: -4%; Tau fibril FP: inconclusive

Results for O=C(c1ccco1)n1nc(-c2ccccc2)nc1NCc1ccc(Cl)cc1 ?
TRb-SRC2 inh: -3%; Tau fibril ThT: -3%; Tau fluor cs: -22%; TR SRC2 fluor cs: -11%; Tau fibril FP: -18%

How did CCN(CC)c1ccc(NC(=O)C(C)C)cc1 do in these assays?
RGS12 GoLoco inh: -25%; TRb-SRC2 inh: 1%; Tau fibril ThT: 5%; Tau fluor cs: 5%; TR SRC2 fluor cs: -4%; Tau fibril FP: 6%

Results for COc1ccccc1CNc1ccnc(-c2cccc(C#N)c2)n1 ?
RGS12 GoLoco inh: 14%

What do the screens show for `C/C(=N\OCc1nc2ccccc2c(=O)n1/N=C/c1cc(C)cc([N+](=O)[O-])c1O)c1ccccc1`?
RGS12 GoLoco inh: 18%; TRb-SRC2 inh: 0%; Tau fibril ThT: 4µM*; Tau fluor cs: inconclusive; TR SRC2 fluor cs: -2%; Tau fibril FP: -2%

Results for Oc1ccc(N=Nc2ccc3c(c2)OCCO3)c2cccnc12 ?
RGS12 GoLoco inh: 11%; TRb-SRC2 inh: -3%; Tau fibril ThT: 2µM*; Tau fluor cs: inconclusive; TR SRC2 fluor cs: -7%; Tau fibril FP: inconclusive

What do the screens show for `COc1cc(C2CC(=O)N3CN(c4ccccc4C)CSC3=C2C#N)cc(OC)c1OC` (stereo not drawn)?
RGS12 GoLoco inh: -33%; TRb-SRC2 inh: 7%; Tau fibril ThT: 22µM*; Tau fluor cs: -13%; TR SRC2 fluor cs: -2%; Tau fibril FP: inconclusive

How did CCC1=Nc2cc(C(=O)NCC3CCCO3)ccc2Sc2ccc(Br)cc21 (stereo not drawn) do in these assays?
RGS12 GoLoco inh: 11%; TRb-SRC2 inh: -10%; Tau fibril ThT: inconclusive; Tau fluor cs: inconclusive; TR SRC2 fluor cs: 1%; Tau fibril FP: 4µM*

How did COc1ccc2[nH]c(=O)c(CNc3ccccc3)cc2c1 do in these assays?
TRb-SRC2 inh: 1%; Tau fibril ThT: -9%; Tau fluor cs: -6%; TR SRC2 fluor cs: -4%; Tau fibril FP: inconclusive

What do the screens show for `COc1cc(/C=C2\SC(=O)NC2=O)ccc1Oc1ccc([N+](=O)[O-])cn1`?
RGS12 GoLoco inh: 10%; TRb-SRC2 inh: -5%; Tau fibril ThT: inconclusive; Tau fluor cs: -12%; TR SRC2 fluor cs: -3%; Tau fibril FP: 3%
